# Results reported in PubChem BioAssay.
# Calls of active or inactive are those of the source.
# Experiment: probe aXIP binding to arrayed compounds – biochemical, NeuroSMM set, 635/667 nm fluorescence, primary screen (AID 1119);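 also: probe is the protein aXip251-270 applied at 1 µg/mL to compound-printed slides; binding of probe to printed compounds measured as 667 nm fluorescence plus signal to noise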
# Settings: small-molecule microarray, higher = more signal, called active from +8 up or from −8 down
row,Compound,composite Z-score
1,CCOC(=O)C[C@H]1[C@H](OC(=O)c2ccc(C(=O)c3ccccc3)cc2)[C@@H](NC(=O)c2ccc3ccccc3c2)c2cc(OCCCO)ccc2N1C(=O)c1ccc2ccccc2n1,0.159 (inactive)
2,O=C1NC(=O)C2C1C=CC(C(O)c1ccc(F)cc1)N2Nc1ccccn1 (configuration not stated),-0.531 (inactive)
3,COc1ccc([Si](C)(C)[C@H]2[C@H](CC(=O)N3Cc4ccccc4C[C@H]3CO)O[C@@]3(C(=O)N(Cc4cccc(N5C(=O)c6cccc7cccc5c67)c4)c4ccccc43)[C@@H]2C)cc1,0.285 (inactive)
4,COC(=O)[C@@]1(Cc2ccccc2)[C@@H]2[C@@H](CC(=O)[C@H]2CC(=O)C(=O)N(C)C)CN1C(=O)c1ccccc1,-0.077 (inactive)
5,COC(=O)[C@]1(CO)N=C(c2ccc(OCCCO)cc2)O[C@@H]1c1ccccc1CN=[N+]=[N-],0.277 (inactive)
6,CC(C)CNC(=O)[C@@H]1c2ccccc2C(=O)N(C(C)C)[C@H]1c1ccc(CO)cc1,0.337 (inactive)
7,Cc1c(NC(=O)/C(C#N)=C/c2ccc(Cl)cc2)c(=O)n(-c2ccccc2)n1C,1.5 (inactive)
8,O=C1c2ccccc2[C@](Cc2ccccc2I)(C(=O)O)[C@H](c2ccc(CO)cc2)N1Cc1ccccc1,0.929 (inactive)
9,CCC[C@@H]1C=C(C(=O)OCC)[C@H](c2ccccc2)N1S(=O)(=O)c1ccc(C)cc1,0.142 (inactive)
10,COCCOC(=O)N1C(=O)[C@@]2(c3cc(C#CCC(C(=O)OC)C(=O)OC)ccc31)[C@H](c1ccc(OCCO)cc1)N1[C@H](c3ccccc3)[C@H](c3ccccc3)OC(=O)[C@H]1[C@@H]2C(=O)N1CCCCCCC1,2.32 (inactive)
11,CCOC(=O)C[C@H]1[C@H](OC(=O)c2ccc(-c3ccccc3)cc2)[C@@H](NC(=O)CC(C)C)c2cc(OCCCO)ccc2N1C(=O)Cc1ccc(OC)cc1,-0.244 (inactive)
12,COCCOC(=O)N1C(=O)[C@@]2(c3cc(C#CCC(C(=O)OC)C(=O)OC)ccc31)[C@H](C(N)=O)[C@H]1C(=O)O[C@H](c3ccccc3)[C@H](c3ccccc3)N1[C@@H]2c1ccc(OCCO)cc1,-0.0102 (inactive)
13,C=CCC(OC(C)=O)[C@@H]1[C@@H](N(Cc2ccc(-c3cccc(C(F)(F)F)c3)o2)C(=O)c2cccc3ccccc23)c2cc(OCCCO)ccc2N1C(=O)c1ccc2ccccc2c1 (some centres not stated),0.115 (inactive)
14,COC(=O)[C@@]1(Cc2ccccc2)[C@H]2c3cc(C(=O)N4CCCC4)n(Cc4ccc(C(F)(F)F)nc4)c3C[C@H]2CN1C(=O)c1ccccc1,-0.296 (inactive)
15,C=CC[C@@]1(C(=O)O)N=C(c2ccc(OCCCO)cc2)O[C@@H]1c1ccccc1CN=[N+]=[N-],-0.632 (inactive)
16,COc1ccc([Si](C)(C)[C@H]2[C@H](CCn3cc([C@H](O)c4ccccc4)nn3)O[C@@]3(C(=O)N(C)c4c(Br)cc(C)cc43)[C@@H]2C)cc1,1.94 (inactive)
17,CC1(C)OC[C@@]23C=C(Br)[C@@H](C[C@H]12)[C@@]1(CO1)C3=O,0.0315 (inactive)

# Experiment: probe aNOTCH3 binding on compound microarray – biochemical, small-molecule microarray, 635/667 nm fluorescence, primary screen (AID 1120);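 also: probe is a biotin-tagged antibody raised against NOTCH3 rather than NOTCH3 protein; score merges spot fluorescence near 667 nm with spot signal to noise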
# Settings: higher = more signal
row,Compound,composite z-score
1,CCN(CC)c1ccc(N2CC=CC34O[C@@H]5C=CCOC(=O)[C@@H]5[C@H]3C(=O)N(CCO)[C@@H]4C2=O)cc1 (some centres not stated),0.0035
2,CCOC(=O)C1=CC[C@@H](c2ccccc2)N(S(=O)(=O)C[Si](C)(C)C)[C@H]1c1ccccc1,0.138
3,CN(C)CCCC[C@@H]1NC(=O)[C@@H]2C[C@H](C(=O)NCc3ccc(F)cc3)[C@H](c3ccc(O)cc3)N2C1=O,0.0562
4,C=CCOC(=O)[C@H]1[C@@H]2C(=O)O[C@@H](c3ccccc3)[C@@H](c3ccccc3)N2[C@@H](c2ccc(OCCOC(=O)[C@@H]3C[C@@H]4C(=O)N[C@@H](CC(C)C)C(=O)N4[C@@H]3c3ccc(O)cc3)cc2)[C@]12C(=O)Nc1ccc(I)cc12,0.0469
5,COCCCNC(=O)[C@@H]1c2ccccc2C(=O)N(C2CCCCC2)[C@H]1c1ccc(CO)cc1,-0.27
6,CN(C)CCCC[C@@H]1NC(=O)[C@H]2C[C@@H](C(=O)NCc3ccc(F)cc3)[C@@H](c3ccc(O)cc3)N2C1=O,-0.136
7,COc1ccc(C#Cc2ccc3c(c2)[C@]2(C(=O)N3)[C@H](C(=O)Nc3nc4ccccc4s3)[C@H]3C(=O)O[C@H](c4ccccc4)[C@H](c4ccccc4)N3[C@@H]2c2ccc(OCCO)cc2)cc1,0.109
8,C=CCC(OC(C)=O)[C@@H]1[C@@H](N(Cc2ccc(-c3cccc(C(F)(F)F)c3)o2)C(=O)c2cccc3ccccc23)c2cc(OCCCO)ccc2N1C(=O)c1ccc2ccccc2n1 (some centres not stated),0.0248
9,C[N+](C)(C)CCCC[C@@H]1NC(=O)[C@H]2C[C@@H](C(=O)NCCCCCNC(=O)CS)[C@@H](c3ccc(O)cc3)N2C1=O,-0.154
10,C=CCC(OC(C)=O)[C@@H]1[C@@H](N(Cc2cccc3ccccc23)C(=O)c2cccc3ccccc23)c2cc(OCCCO)ccc2N1C(=O)Cc1ccc2ccccc2c1 (some centres not stated),-0.128
11,COc1ccc(C(O)C2C=CC3C(=O)N(C)C(=O)C3N2Nc2ccc([N+](=O)[O-])cc2[N+](=O)[O-])cc1OCc1ccccc1 (configuration not stated),0.583
12,COCCOC(=O)N1C(=O)[C@@]2(c3cc(C#CCC(C(=O)OC)C(=O)OC)ccc31)[C@H](C(=O)N1CCc3cc(OC)c(OC)cc3C1)[C@H]1C(=O)O[C@H](c3ccccc3)[C@H](c3ccccc3)N1[C@@H]2c1ccc(O)cc1,0.23
13,C=CCNC(=O)[C@@H]1[C@H]2C(=O)O[C@H](c3ccccc3)[C@H](c3ccccc3)N2[C@H](c2ccc(O)cc2)[C@@]12C(=O)Nc1ccc(C#CC3(O)CCCCCC3)cc12,0.39
14,COCCOC(=O)N1C(=O)[C@@]2(c3ccccc31)[C@H](C(=O)N1CCCCCCC1)[C@H]1C(=O)O[C@H](c3ccccc3)[C@H](c3ccccc3)N1[C@@H]2c1ccc(O)cc1,2
15,N#Cc1ccc(C(O)C2C=CC3C(=O)NC(=O)C3N2Nc2ccccn2)cc1 (configuration not stated),0.0297
16,CC(C)C[C@H]1NC(=O)[C@@]23C(=O)N[C@@H](Cc4ccccc4)C2[C@H](C)[C@@]2(C)O[C@H]2C3/C=C/C/C=C\CNC(=O)[C@@H]2CCCN2C1=O (some centres not stated),0.0694
17,CCCC[C@@H]1C[C@H]1[C@@H](NC(=O)Cc1ccccc1)c1ccc(Cl)cc1,0.532
18,NC(=O)N1C(=O)C2C(C1=O)C1C=C(CCCO)C2C(c2ccc(CN3CCCC3)cc2)N1Cc1cccc(OC(F)(F)F)c1 (configuration not stated),0.0142

row,Compound,composite z-score
1,CCOC(=O)C[C@H]1[C@H](OC(=O)c2ccc(C(=O)c3ccccc3)cc2)[C@@H](NC(=O)c2ccc3ccccc3c2)c2cc(OCCCO)ccc2N1C(=O)c1ccc2ccccc2n1,0.134
2,O=C1NC(=O)C2C1C=CC(C(O)c1ccc(F)cc1)N2Nc1ccccn1 (configuration not stated),-0.004
3,COc1ccc([Si](C)(C)[C@H]2[C@H](CC(=O)N3Cc4ccccc4C[C@H]3CO)O[C@@]3(C(=O)N(Cc4cccc(N5C(=O)c6cccc7cccc5c67)c4)c4ccccc43)[C@@H]2C)cc1,-0.332
4,COC(=O)[C@@]1(Cc2ccccc2)[C@@H]2[C@@H](CC(=O)[C@H]2CC(=O)C(=O)N(C)C)CN1C(=O)c1ccccc1,-0.0288
5,COC(=O)[C@]1(CO)N=C(c2ccc(OCCCO)cc2)O[C@@H]1c1ccccc1CN=[N+]=[N-],-0.122
6,CC(C)CNC(=O)[C@@H]1c2ccccc2C(=O)N(C(C)C)[C@H]1c1ccc(CO)cc1,-0.153
7,Cc1c(NC(=O)/C(C#N)=C/c2ccc(Cl)cc2)c(=O)n(-c2ccccc2)n1C,0.029
8,O=C1c2ccccc2[C@](Cc2ccccc2I)(C(=O)O)[C@H](c2ccc(CO)cc2)N1Cc1ccccc1,-0.123
9,CCC[C@@H]1C=C(C(=O)OCC)[C@H](c2ccccc2)N1S(=O)(=O)c1ccc(C)cc1,0.341
10,COCCOC(=O)N1C(=O)[C@@]2(c3cc(C#CCC(C(=O)OC)C(=O)OC)ccc31)[C@H](c1ccc(OCCO)cc1)N1[C@H](c3ccccc3)[C@H](c3ccccc3)OC(=O)[C@H]1[C@@H]2C(=O)N1CCCCCCC1,1.77
11,CCOC(=O)C[C@H]1[C@H](OC(=O)c2ccc(-c3ccccc3)cc2)[C@@H](NC(=O)CC(C)C)c2cc(OCCCO)ccc2N1C(=O)Cc1ccc(OC)cc1,0.0582
12,COCCOC(=O)N1C(=O)[C@@]2(c3cc(C#CCC(C(=O)OC)C(=O)OC)ccc31)[C@H](C(N)=O)[C@H]1C(=O)O[C@H](c3ccccc3)[C@H](c3ccccc3)N1[C@@H]2c1ccc(OCCO)cc1,0.0271
13,C=CCC(OC(C)=O)[C@@H]1[C@@H](N(Cc2ccc(-c3cccc(C(F)(F)F)c3)o2)C(=O)c2cccc3ccccc23)c2cc(OCCCO)ccc2N1C(=O)c1ccc2ccccc2c1 (some centres not stated),0.147
14,COC(=O)[C@@]1(Cc2ccccc2)[C@H]2c3cc(C(=O)N4CCCC4)n(Cc4ccc(C(F)(F)F)nc4)c3C[C@H]2CN1C(=O)c1ccccc1,0.843
15,C=CC[C@@]1(C(=O)O)N=C(c2ccc(OCCCO)cc2)O[C@@H]1c1ccccc1CN=[N+]=[N-],0.0991
16,COc1ccc([Si](C)(C)[C@H]2[C@H](CCn3cc([C@H](O)c4ccccc4)nn3)O[C@@]3(C(=O)N(C)c4c(Br)cc(C)cc43)[C@@H]2C)cc1,-0.259
17,CC1(C)OC[C@@]23C=C(Br)[C@@H](C[C@H]12)[C@@]1(CO1)C3=O,0.0824
